In the library only some 19% were active in any assay of this set; here they are far more common.
TDP1 cell CPT: growth inhibition of DT40 Tdp1-/-;hTDP1 cells with camptothecin (screen for TDP1 inhibitors). chicken DT40 Tdp1-/-;hTDP1 cells + 20 nM CPT, ATP luminescence, 48 h. Potency, µM (series often up to 46.2 µM), hits mostly inhibitors. hit rate 12% among 420,000. AID 686979; further: nearly all actives have a fitted effect of over 55% in size
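Chicken DT40 Tdp1-/- cells complemented with human TDP1, 400 cells/well, exposed to compounds plus 20 nM camptothecin for at least 48 h at 37 C; viability read as ATP content by CellTiter-Glo luminescence.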
Gal4-VP16 FLuc: Gal4-VP16 reporter inhibition counter-screen | Drosophila S2 Gal4-VP16 UAS-luciferase, luminescence, 20 h | Potency, µM (top dose mostly 53.6 µM), hits mostly inhibitors | hit rate 3.5% among 310,000 | AID 2546;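 further: Gal4-VP16 expression switched on by copper sulfate through the metallothionein promoter; nearly all actives have a fitted effect of over 50% in size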
TDP1 cell noCPT: qHTS for Inhibitors of human tyrosyl-DNA phosphodiesterase 1 (TDP1): qHTS in cells in absence of CPT; hit rate 15% among 420,000; Potency, µM (series often up to 46.2 µM), most hits filed as inhibitors; AID 686978, 2013; DT40 Tdp1-/- hTDP1 cells, no CPT, ATP luminescence, 48 h; further: nearly all actives have a fitted effect of over 55% in size
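Growth kinetics read by CellTiter-Glo luminescence after ≥48 hr at 37 °C. Cells: DT40 Tdp1-/- stably carrying human TDP1, 400 per well, compound exposure in the absence of CPT (DMSO vehicle).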
TDP1 inh: blocks human tyrosyl-DNA phosphodiesterase 1. Q9NUW8. recombinant TDP1, AlphaScreen DNA substrate cleavage. Potency, µM (series often up to 130 µM), hits mostly inhibitors. hit rate 0.28% among 350,000; further: nearly all actives have a fitted effect of over 40% in size
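Steps: enzyme plus compound, 15 min RT; add biotin/phosphotyrosine-FITC oligonucleotide (15 nM final), react 5 min; add donor/acceptor beads (10 ug/ml final), 10 min; read AlphaScreen. Tdp1 at 1 nM final.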
RORg inh: inhibitors of mouse ROR gamma transcriptional activity. P51450. Drosophila S2 Gal4-RORgamma UAS-luciferase reporter, 20 h. Potency, µM (top dose mostly 53.6 µM), most hits filed as inhibitors. hit rate 5.4% among 310,000. AID 2551; further: nearly all actives have a fitted effect of over 60% in size
Target sequence (P51450 whole entry, looked up, the tested form may be a part): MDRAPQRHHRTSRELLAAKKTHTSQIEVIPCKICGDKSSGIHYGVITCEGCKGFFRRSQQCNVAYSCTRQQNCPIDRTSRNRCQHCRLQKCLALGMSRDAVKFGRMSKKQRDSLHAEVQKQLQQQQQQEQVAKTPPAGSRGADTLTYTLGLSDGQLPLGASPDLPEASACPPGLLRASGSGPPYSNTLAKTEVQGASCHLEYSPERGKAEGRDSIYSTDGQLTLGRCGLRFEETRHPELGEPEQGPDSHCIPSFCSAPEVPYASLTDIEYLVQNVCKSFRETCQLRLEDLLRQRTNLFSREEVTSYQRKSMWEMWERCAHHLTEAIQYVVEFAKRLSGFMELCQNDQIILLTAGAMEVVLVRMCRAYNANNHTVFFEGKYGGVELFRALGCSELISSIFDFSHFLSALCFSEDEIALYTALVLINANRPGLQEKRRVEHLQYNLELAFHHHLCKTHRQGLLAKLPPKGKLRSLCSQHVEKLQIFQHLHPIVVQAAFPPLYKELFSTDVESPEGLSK
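Schneider cells (Drosophila), stable Gal4 DBD–ROR gamma + UAS-luc; 1 hr cmpd preincubation; Cu2+ induction 700 uM final; 20 hr ambient; luminescence.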
A number is an active result; . = inactive; ? = inconclusive; / = no result shown; ! = a repeat was not active; [ ] = dose if it differs, or a comment. The call rests on the fitted dose curve; in most records, active means well fitted curve in the direction sought with a large enough effect; inconclusive means small, poorly fitted or top-dose-only effect, or another doubt; inactive means no such curve, though single readings can be large; an effect the other way counts as inactive or inconclusive.

SMILES	TDP1 cell CPT	Gal4-VP16 FLuc	TDP1 cell noCPT	TDP1 inh	RORg inh
Cc1ccc2nc(N3CCC(C(=O)N4CCN(c5cccc(Cl)c5)CC4)CC3)[nH]c2c1	13µM	/	8.2µM	.	/
Cc1ccc(N2C(=O)c3cccc4c(Oc5ccccc5[N+](=O)[O-])ccc(c34)C2=O)c(C)c1	10µM	.	6.5µM	.	.[10 µM]
CC[C@@H](C)[C@H](NS(=O)(=O)c1cccc2ccccc12)C(=O)N[C@H](C=O)Cc1c[nH]c2ccccc12	5.9µM	/	5.3µM	.	/
CCOCCCNC(=O)CN1N=C(c2ccc(C)cc2)CCC1=O	.	.	.	/	.
O=C(COC(=O)c1ccccn1)Nc1nc(-c2ccccc2)cs1	.	.	.	/	?
CC(C)(C)C1CCC(C(=O)Nc2nccs2)CC1 (stereo not drawn)	?	8.9µM	23µM	.	4.5µM
CC1=C(C(=O)N(C(C)C)C(C)C)CC(CC(=O)NC2CC2)C(=O)N1Cc1ccccc1 (stereo not drawn)	.	/	.	/	/
COC(=O)[C@@]1(Cc2ccc(F)cc2)[C@H]2c3cc(C(=O)N4CCCC4)n(Cc4ccc(C)c(F)c4F)c3C[C@H]2CN1C(=O)c1ccccc1	?	.	23µM	.	.
COc1ccc(-n2c(=O)c3c4c(sc3n3c(=S)[nH]nc23)CCC4)cc1	.	.	.	.	11.2µM
CC(NC(=O)NC(=O)c1ccc(F)cc1)C1CC1 (stereo not drawn)	.	/	.	.	/
CCNc1c(NC(C)=O)c(=O)oc2ccccc12	.	.	.	.	.
Cc1csc2nc(CCNS(=O)(=O)c3ccc4c(c3)OCCO4)cn12	.	.	.	.	.
CCOC(=O)CCc1c(C)nc2c(c(C)nn2-c2ccccc2)c1C	?	.	.	/	.
CCN1CCN(c2cc(-c3ccc(F)cc3)c3c(n2)CCCCCC3)CC1	.	/	.	/	/
CCn1cc(CCC(=O)O)c(C)n1	.	.	.	.	.
CC(=O)Nc1ccc(S(=O)(=O)N2CCc3ccccc3C2CC(=O)O)cc1 (stereo not drawn)	.	.	.	/	.
Cn1cnc(S(=O)(=O)N2CCC(C(=O)Nc3ccc(C#N)cc3)CC2)c1	.	/	.	.	/
CCOC(=O)c1c(NC(=O)CN2CCN(C)CC2)sc(C(=O)Nc2ccccc2)c1C	?	.	?	.	.
O=[N+]([O-])c1cc(F)c(N2CCCCC2)cc1N1CCOCC1	?	.	.	.	.
Cc1ccc(C)c(N2CCN(S(=O)(=O)c3cc(C(=O)Nc4ccccc4C(F)(F)F)ccc3F)CC2)c1	12µM	/	13µM	.	/
CCN(CC)CCNc1ccc(CO)c2oc3cc(Cl)ccc3c(=O)c12	23µM	/	10µM	/	/
CCOC(=O)COc1ccc(S(=O)(=O)NCc2cccnc2)cc1	.	.	.	.	.
Cc1ccccc1C(=O)NC[C@@H]1CCCN2CCCC[C@H]12	.	.	.	/	.
O=S(=O)(c1ccc2ccccc2c1)N(CC1CO1)c1ccccc1 (stereo not drawn)	13µM	.	?	.	.
O=C(/C=C/[C@H]1O[C@@H](n2ccc(=O)[nH]c2=O)[C@H](O)[C@@H]1O)N1CCN(Cc2ccc(F)cc2)CC1	.	/	.	/	/
SMILES	TDP1 cell CPT	Gal4-VP16 FLuc	TDP1 cell noCPT	TDP1 inh	RORg inh
CN(C)CCCN(C(=O)c1ccco1)c1nc2cc3c(cc2s1)OCO3	3.66µM	.	5.17µM	.	.
CC(=O)c1cccc(NC(=S)NC(=O)c2ccccc2C)c1	.	.	.	.	.
CC(=O)c1ccc(N2CCN(C(=O)Nc3ccc(C(C)C)cc3)CC2)cc1	?	.	16.4µM	.	?
O=C(NC1CCCCCC1)c1cc2ccccc2oc1=O	.	?	?	/	10µM
CC1=N/C(=C\c2ccc([N+](=O)[O-])cc2)C(=O)N1c1ccc(Br)c(C)c1	12µM	.	5.8µM	.	.
COc1ccccc1N(C)c1cc2c(c3c1ccn3C)C1CCC2O1 (stereo not drawn)	23µM	/	?	/	/
CC[C@H]1OC(=O)[C@H](C)C(=O)[C@H](C)[C@@H](O[C@@H]2O[C@H](C)C[C@H](N(C)C)[C@H]2O)[C@](C)(OC)C[C@@H](C)C(=O)[C@H](C)[C@H]2N(CCCCn3cnc(-c4cccnc4)c3)C(=O)O[C@]12C	2.37µM!	/	2.11µM	/	/
Cc1nc2ccccc2c(=O)n1NC(=O)c1c(O)c2c(n(CC(C)C)c1=O)CCCC2	?	?	21µM	.	?
COc1ccc(C(=O)Nc2ccc(-c3nc4ccccc4s3)c(Cl)c2)cc1Cl	.	/	.	.	/
Cn1cc(CN2CCCC(C(=O)Nc3ccc(-c4cccc(F)c4)cc3)C2)cn1 (stereo not drawn)	21µM	.	12µM	.	.
O=c1cc(CSc2n[nH]c(-c3ccccc3)n2)[nH]c2ccccc12	26µM	/	26µM	.	/
CCOC(=O)c1noc2ncnc(N3CCN(c4cccc(C(F)(F)F)c4)CC3)c12	16.4µM	/	13µM	.	/
CCCCCCCCNC1=CC(=O)CC(C)(C)C1	?	.	16µM	.	?
O=C(c1nc2ccc(Cl)cn2c1CNCCn1ccnc1)N1CCCCCCC1	.	.	.	.	.
N#CCC(=O)Nc1ccc(C(=O)OCC(=O)Nc2ccc3ccccc3c2)cc1	.	/	.	.	/
Cc1ccc(COC(=O)c2cccc(S(=O)(=O)N3CCCCC3)c2)cc1	.	/	?	.	/
Cc1cc(N(C)C)c(C)cc1/C=C/c1ccnc2ccccc12	0.79µM	/	0.56µM	/	/
CC(NC(=S)NCCCN1CCOCC1)C1CC2CCC1C2 (stereo not drawn)	?	?	?	.	5.6µM
COC(=O)c1ccc(NC(=O)C(=O)NCCc2sc3nc(-c4ccc(OC)cc4)nn3c2C)cc1	.	/	.	.	/
O=C(CN(C(=O)CNC(=O)c1ccco1)c1ccc(F)cc1)NC1CCCC1	.	.	.	/	.
COc1cc(N/N=C(\C)c2ccc(O)c(C)c2)nc(-c2ccccc2)n1	?	.	?	.	.
CCC(Oc1ccccc1)C(=O)Nc1nc2ccccc2[nH]1 (stereo not drawn)	.	?	?	.	10µM
O=C(c1ccc(OC2CCN(Cc3ccccc3O)CC2)cc1)N1CCCCC1	.	.	.	.	.
CC1(O)N(Cc2ccccc2)C(=O)OC12CCCCC2 (stereo not drawn)	?	.	.	.	.
Cc1ccc(-n2ncc3c(Nc4ccccc4C)ncnc32)cc1	?	/	16µM	.	/
SMILES	TDP1 cell CPT	Gal4-VP16 FLuc	TDP1 cell noCPT	TDP1 inh	RORg inh
CC(=O)NC(=S)Nc1ccc(NC(=O)COc2ccc(Cl)cc2Cl)cc1	?	.	6.5µM	.	.
Nc1c(C(=O)N/N=C/c2ccc(OCc3ccccc3)cc2)cnn1-c1ccccc1	16.4µM	?	11.6µM	/	.
CCCN(CCC)C(=O)CSc1nnc2cc(C)c3cc(C)cc(C)c3n12	?	/	?	.	/
O=C(COc1ccc(S(=O)(=O)NC2CCCCC2)cc1Cl)Nc1ccc2c(c1)OCO2	?	.	?	.	.
Oc1ccc(C2Nc3cccc4cccc(c34)N2)c(O)c1	4.1µM	.	26µM	.	?
CCN1CCN(Cc2cccc(Oc3ccccc3)c2)CC1	.	.	.	/	.
